Compounds with a hit are over-represented: about 4.1% of the library has one in this group of screens.
DAX1 inh-1: DAX1 (NR0B1) inhibition, primary screen. inhibition, % at 6.8 µM. HEK293T StAR-luciferase reporter, SF-1/DAX-1 repression relief. AID 652010. 1.1% of 370,000 active;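 active means inhibition above the mean over all tested compounds plus 3 SD, cut at about 3.6% in these data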;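 further: 0% = DAX-1 cells with DMSO and 100% = cells lacking DAX-1 with DMSO; higher inhibition means more luminescence from relief of DAX-1 repression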
hcDAF-12 act: activates DAF-12 receptor from parasite H. contortus. AID 652067. activation, % at 6.8 µM. HEK293 hcDAF-12 lit1-tk-luc reporter, luminescence; 0% DMSO, 100% Δ7-dafachronic acid. 1.4% of 370,000 active;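 active means activation above the mean of all tested compounds plus 3 SD, cut at about 5.5% in these data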;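 further: 100% = response to 3 µM Δ7-dafachronic acid high control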
DAX1 inh-2: inhibitors of human orphan nuclear receptor DAX1 (NR0B1); P51843; HEK293 Gal4-DAX1 luciferase reporter, luminescence; inhibition, % at 6.75 µM; 0.99% of 340,000 active;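 active means inhibition above the mean over all tested compounds plus 3 SD, cut at about 4.2% in these data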;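 further: 0% = DAX1-transfected cells with DMSO and 100% = empty-vector control cells with DMSO; inhibition shows as a rise in luminescence from relieved DAX1 repression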
Target sequence (P51843 207-470 limits assumed): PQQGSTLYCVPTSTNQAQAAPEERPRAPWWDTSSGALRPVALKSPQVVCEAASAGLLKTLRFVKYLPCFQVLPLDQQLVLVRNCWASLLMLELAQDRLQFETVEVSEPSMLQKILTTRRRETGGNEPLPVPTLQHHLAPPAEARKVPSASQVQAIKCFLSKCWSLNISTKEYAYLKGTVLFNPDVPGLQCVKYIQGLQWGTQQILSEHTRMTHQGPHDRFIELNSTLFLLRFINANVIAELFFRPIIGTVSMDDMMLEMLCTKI
hgDAF12 agonist: activates the H. glycines DAF-12 receptor ligand-binding domain; activation, % at 6.8 µM; HEK293 GAL4-hgDAF12 UAS-luciferase reporter, agonist luminescence; normalized to butyrate control; AID 687014; 1.8% of 370,000 active;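 active means activation above a cutoff set at the mean of all screened compounds plus 3 SD, cut at about 10% in these data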;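 further: 0% = DMSO wells and 100% = sodium butyrate wells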
ssDAF-12 act: S. stercoralis DAF-12 activation, primary screen. 1% of 370,000 active. activation, % at 6.8 µM. HEK293 ssDAF-12/GRIP1 lit1-tk-luc reporter, luminescence; % of 3 µM dafachronic acid response. AID 652126;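 active means activation above the mean over all tested compounds plus 3 SD, cut at about 0.9% in these data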;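 further: 0% = DMSO-only wells and 100% = 3 µM delta7-dafachronic acid wells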
Active calls of the source: *; nt = no result given.

SMILES	DAX1 inh-1	hcDAF-12 act	DAX1 inh-2	hgDAF12 agonist	ssDAF-12 act
COC(=O)C1=C(C)N(Cc2ccccc2C(F)(F)F)C(=NCc2cccc(C(F)(F)F)c2)NC1c1cccc(Cl)c1 (centres undefined)	-0.7	2.3	nt	1.3	-0.4
O=c1[nH]c(/C=C/c2ccccc2F)nc2ccccc12	0.1	5.1	0.2	11.3*	0.2
CCCCNC(=O)c1cc2c(-c3ccc(Cl)cc3)nn(C)c2s1	-0.7	5.9*	3.6	5.6	0.5
O=C(NC(=S)Nc1cccnc1Cl)c1ccc(F)cc1	0.8	4.5	5.4*	9.2	0.3
Cc1ccc(-c2nc3ccccc3nc2-c2ccccc2)cc1	-0.3	3.1	1.1	-0.6	-0.6
O=C(O)c1[nH]c2ccccc2c1C=NCc1ccccc1Cl	0.5	2.4	4.9*	-1.0	-0.5
COc1cccc2c1C(=O)c1c(O)c3c(c(O)c1C2=O)C[C@@](O)(C(=O)CO)C[C@@H]3O[C@H]1C[C@H](N)[C@H](O)[C@H](C)O1	-5.9	5.4	-2.7	-6.7	2.2*
O=C(COC(=O)c1cccc(S(=O)(=O)N2CCCCC2)c1)NCc1ccccc1	0.8	0.3	-0.2	0.8	-0.6
CCOC(=O)CC[C@H]1CC[C@]2(CCCN(Cc3ccccc3)C2)O1	0.3	0.3	nt	1.4	-0.5
CC1Sc2ccc(C(=O)Nc3ccccc3OC(F)F)cc2NC1=O (centres undefined)	4.3*	-0.2	0.9	5.5	-0.6
N/C(=N\OC(=O)CCC1CCCC1)c1ccccn1	4.2*	0.7	1.5	8.4	-0.5
Cc1ccc(N2CCN(/N=C/C(Cl)=C/c3ccccc3)CC2)cc1	0.1	0.0	0.5	-1.9	-1.2
S=c1[nH]nc(-c2n[nH]c3c2CCC3)n1N=Cc1c[nH]c2ccccc12	0.9	-1.1	nt	-5.0	-0.9
COC(=O)CNC(=O)CNC1(C(=O)NCCc2c[nH]c3ccccc23)CCCCC1	nt	2.5	nt	2.1	-0.9
CCN(CC)CCCNC(=O)CCC(=O)Nc1ccc2nc(N3CCCCC3)cc(C)c2c1	0.6	-0.8	6.7*	1.9	-1.5
COc1cc(C=NN=c2sc3ccccc3n2C)ccc1OCCO	2.2	-0.6	nt	12.2*	0.4
Cc1ccc(NCc2ccc(O)c3ncccc23)cc1C	-0.1	-1.5	-0.7	-2.4	1.9*
Cn1c(=O)c2cc(S(=O)(=O)N3CCN(c4ccccc4Cl)CC3)ccc2n(C)c1=O	0.6	1.5	nt	0.5	-1.1
c1coc(-c2nc(-c3ccncc3)no2)c1	1.0	4.5	0.6	12.9*	1.7*
COc1cccc(/C=N/n2c(C)nc3ccccc3c2=O)c1O	0.7	0.5	5.5*	0.7	-1.2
COCc1[nH]nc2c1C(c1ccc(C)cc1)N(c1ccc(OC)cc1)C2=O (centres undefined)	0.5	4.1	nt	-1.9	-1.2
CCCCc1nc2cc(C(=O)N3CCC(O)CC3)ccc2o1	1.9	6.2*	1.4	10.9*	1.0*
CN1CCN(c2ccc(S(=O)(=O)N3CCCCC3)cc2NC(=O)c2ccc3ccccc3c2)CC1	-1.1	-4.0	0.5	-0.5	-1.9
CCOc1ccc(CCNC(=O)C2CCCCC2)cc1OCC	nt	-2.7	nt	-1.4	-2.0
COc1ccc(-c2nc3ccc(C)cn3c2Cc2ccccc2C(F)(F)F)cc1OC	0.7	-2.5	nt	0.9	-1.4
SMILES	DAX1 inh-1	hcDAF-12 act	DAX1 inh-2	hgDAF12 agonist	ssDAF-12 act
COc1cccc(COC(=O)Nc2ccccc2)c1OC	3.2	2.1	nt	11.9*	-0.3
COC(=O)c1nc(-c2ccc(C)cc2)oc1N(C)C	-0.8	5.2	0.8	2.5	1.0*
CN(C)c1ccc(P(=O)(Nc2ccccc2)N2CCOCC2)c(NC(=O)c2cccs2)c1 (centres undefined)	-0.1	4.2	0.0	3.1	0.7
O=C(CN1CCN(Cc2ccccc2)CC1)N/N=C\c1ccccc1[N+](=O)[O-]	0.1	0.5	nt	-1.9	-0.4
O=C(CSCc1ccccc1)Nc1ccc2c(c1)OCO2	3.8*	2.5	2.1	8.0	0.3
Cc1ccc(NCc2ccc(O)c3ncccc23)cc1	-0.1	0.1	-0.5	0.6	0.2
Cc1ccc(-c2nnc(SCC(=O)Nc3ccc(OCc4ccccc4)cc3)n2-c2ccc(Cl)cc2)cc1	-0.6	0.8	nt	0.1	-1.2
CN(C)c1ccc(C=NNC(=S)Nc2ccc(F)cc2)cc1	1.4	0.1	5.0*	11.4*	-0.8
COc1ccc(C(=O)Nc2nc3ccc(OC)cc3s2)cc1	0.6	1.2	1.7	7.6	-0.8
CCOc1ccccc1-c1ccc(C(=O)NCc2ccccc2)o1	-0.3	-1.3	7.3*	-1.7	-1.4
Cc1ccc(O)c(C2=Nc3ccccc3N=C(c3cccs3)C2)c1	-0.3	1.4	-0.7	0.6	-1.1
CC(C)NC(=S)Nc1ccc2[nH]c(=O)[nH]c2c1	-0.3	-2.0	4.5*	2.9	-1.4
N#Cc1c(-c2ccccc2)cc2nc3ccccc3n2c1N	-0.4	-1.0	4.3*	-0.6	-0.5
C/C(=N\NC(=O)c1sccc1C)c1cccnc1	4.2*	4.2	0.9	8.8	-0.3
O=C(c1ccco1)N1CCN(C2CN(C3CCCCC3)S(=O)(=O)C2)CC1 (centres undefined)	3.9*	-0.4	nt	-0.5	-0.9
CCOc1cccc(C(=O)NC(=S)Nc2ccc3c(c2)OCCO3)c1	0.2	2.0	1.2	8.1	-0.8
O=C(CC1NCCc2ccccc21)Nc1ccccc1 (centres undefined)	1.5	5.3	1.8	2.8	0.9*
CCN(CC)c1cc2c(c3c1ccn3C)C1CCC2O1 (centres undefined)	-0.2	-2.3	nt	-2.3	0.9*
O=C(OCc1cn(Cc2ccccc2F)nn1)N1CCCC1	-0.3	-0.6	nt	-1.3	-0.4
CCN1CCN(c2ccc(S(=O)(=O)N3CCOCC3)cc2NC(=O)c2ccc(C)cc2C)CC1	3.9*	-0.1	0.9	-0.2	-0.8
COCc1[nH]nc2c1C(c1ccc(C)cc1)N(Cc1ccccc1)C2=O (centres undefined)	-0.1	-2.9	nt	-1.9	-1.5
O=C(Nc1cccc2c1[nH]c1ccccc12)C(F)(F)F	-0.5	-0.9	-0.6	-0.4	-0.8
O=C1c2ccccc2NC2(CCCC2)N1N=C1CCCC1	1.0	3.6	2.8	7.0	-1.4
CC(=O)OCC(=O)c1c[nH]c2ccccc12	-0.3	5.0	2.2	1.7	1.1*
CCCCCCCCN1C(=O)[C@@H](CC(=O)NCc2cccc(C(F)(F)F)c2)C[C@@]2(C(=O)OC)C1=C[C@H](COCc1ccccc1)O[C@@H]2C	-1.8	-0.5	nt	-2.0	-1.1
CN(C)C(=O)c1nc2ccccc2s1	0.6	6.5*	1.7	4.6	0.3
COc1ccc(NC(=O)NNC(=O)CCC(=O)Nc2ccccc2Cl)cc1	0.3	-1.2	8.3*	0.2	-1.8
CCCN1CCS(=O)(=O)N(Cc2cn(Cc3ccc(OC)cc3)nn2)C(C(=O)OC)C1 (centres undefined)	0.8	-0.3	nt	1.4	-0.6
O=C(Cc1ccccc1[N+](=O)[O-])OCC(=O)c1c[nH]c2ccccc12	2.3	5.6	2.0	6.2	0.6
